Source: PubChem BioAssay (National Center for Advancing Translational Sciences (NCATS))
Hits are enriched below; roughly 10% of the tested compounds scored in any of these assays.
G9a block – blocks human histone lysine methyltransferase G9a; Potency, µM (series often up to 102 µM), without a hit: at the top dose activity, negative = inhibition, actives largely listed as inhibitors; 8.8% of 350,000 active; Q96KQ7; AID 504332; G9a H3K9 monomethylation, AlphaScreen, 2 h; further: potency means the concentration at half of the fitted maximal effect; on the % scale 0 is the no-effect control and ±100 the full control effect; nearly all actives have a fitted effect of over 75% in size
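G9a (20 nM) was preincubated 15 min with compound, then reacted 2 h at room temperature with 500 nM biotin-H3K9 peptide and 20 µM SAM. Monomethyl-H3K9 detected by AlphaScreen using anti-H3K9me1 antibody.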
HP1b binding inh – inhibitors of HP1-beta chromodomain binding to methylated histone tails | P83916 | AlphaScreen HP1-beta / biotin-H3K9me3 peptide binding | Potency, µM (top dose mostly 114 µM), for inactives: top-dose activity change, negative = inhibition, actives largely listed as inhibitors | 0.56% of 390,000 active; further: potency means the concentration at half of the fitted maximal effect; nearly all actives have a fitted effect of over 70% in size
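Compound inhibition of the preformed complex between 50 nM HP1-beta and 50 nM biotinylated H3K9me3 peptide was read by AlphaScreen. Buffer was PBS pH 7.4 with 0.01% Tween-20. Incubations ran 30 min at room temperature, with 10 ug/mL donor/acceptor beads.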
JMJD2A Tudor inh – blocks the human JMJD2A Tudor domain; O75164; AlphaScreen JMJD2A-Tudor / H3K4me3 peptide binding; AID 504339; Potency, µM (top dose mostly 114 µM), for inactives: at the top dose activity change, negative = inhibition, actives largely listed as inhibitors; 4.4% of 390,000 active; further: potency means the concentration at half of the fitted maximal effect; on the % scale 0 is the no-effect control and ±100 the full control effect; nearly all actives have a fitted effect of over 50% in size
Six1-Eya2 inh – blocks human Six1 binding to Eya2. AlphaScreen GST-Six1/His-Eya2 binding, biochemical; stronger effect = lower value. 0.56% of 360,000 active. activity change, % (test concentration not listed); in the data active means activity change below about -65%; inconclusive means mostly about -30% to -63%; further: on the % scale 0 is the no-effect control and ±100 the full control effect
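AlphaScreen with GST-Six1 and His-Eya2 (5X mix: 250 nM and 500 nM), glutathione donor and nickel acceptor beads; buffer 50 mM Tris pH 8.0, 300 mM NaCl, 1 mM TCEP; 1 h at 37 C in the dark.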
CtBP-E1A inh – CtBP/E1A binding inhibition. AlphaScreen GST-E1A/His-CtBP binding, 1536-well; stronger effect = lower value. 0.49% of 340,000 active. activity change, % (no concentration beside the values); in the data active means activity change below about -65%; inconclusive means mostly about -30% to -63%; further: on the % scale 0 is the no-effect control and ±100 the full control effect
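Steps: dispense buffer (Tris pH 8.0, NaCl 300 mM, TCEP 1 mM, BSA, Tween 20); add 5X protein mix (GST-E1A, His-CtBP, 125 nM each); pin 23 nL compound; 2 h at 37 °C, dark; add 5X beads (50 ug/mL); 1 h; read.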
BAZ2B block – inhibitors of human BAZ2B bromodomain | 4.4% of 360,000 active | Potency, µM (doses to about 114 µM), without a hit: at the top dose activity change, negative = inhibition, actives largely listed as inhibitors | Q9UIF8 | AlphaScreen BAZ2B-H3K14Ac peptide displacement; further: potency means the concentration at half of the fitted maximal effect; on the % scale 0 is the no-effect control and ±100 the full control effect; nearly all actives have a fitted effect of over 60% in size
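In this displacement format the biotinylated H3(5-23) peptide acetylated at Lys14 serves as ligand at 50 nM, with BAZ2B at 50 nM in PBS pH 7.4 containing 0.01% Tween-20. Donor and acceptor beads are 10 ug/mL final.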
* = called active by the depositor; ? = inconclusive; · = not tested or not shown; ! = repeats disagree; [ ] = remark or other dose. Unless noted, the call rests on the fitted dose curve; in most records, active means well fitted inhibition curve with a large enough effect; inconclusive means small, poorly fitted or top-dose-only effect; inactive means no such curve, though single readings can be large or run the other way.

SMILES | G9a block | HP1b binding inh | JMJD2A Tudor inh | Six1-Eya2 inh | CtBP-E1A inh | BAZ2B block
O=C(/C=C/c1cn(CC(O)CN2CCCCCC2)c2ccccc12)c1ccc(Br)cc1 (stereo not given) | -43%[59 µM] | 1% | ? | · | · | ?
CCOC(=O)C1=C(N)Oc2cc(C)n(C)c(=O)c2C1c1ccncc1 (stereo not given) | 50µM* | 20% | 8%[57.1 µM] | -9 | -5 | -3%
CS(=O)(=O)N1N=C(c2ccco2)CC1c1ccc(Br)cc1 (stereo not given) | 35µM* | 46% | -4% | 2 | -4 | -11%
CCC(C)S(=O)(=O)c1oc(-c2cccs2)nc1S(=O)(=O)c1ccccc1 (stereo not given) | 18µM* | 47% | -20% | · | · | -8%
COc1cc(C(=O)NNC(=O)C2CSC3(C)CCC(=O)N23)cc(OC)c1OC (stereo not given) | 2%[12.7 µM] | 62% | -3% | -3 | · | -5%
Cc1noc(NS(=O)(=O)c2ccc(NC(=O)c3cnc4scc(C)n4c3=O)cc2)c1C | 50µM* | 7% | ? | 0 | -27 | -8%
O=C(Nc1cccnc1)C1Cc2c(-c3cccc(F)c3)ccnc2O1 (stereo not given) | · | · | · | -7 | 2 | ·
CCOc1cc(/C=C2/C(=O)ON=C2C)ccc1OCc1ccc(F)cc1 | ? | 10% | 5% | 5 | 12 | -24%
COc1ccc2[nH]c3c(=O)n(CCCCC(=O)N4CCCC4)c(=S)[nH]c3c2c1 | 2.2µM* | 24% | 3.5µM* | -20 | -24 | -2%
O=[N+]([O-])c1cc(/C=N\Nc2nc(-c3ccccc3)cs2)ccc1O | 11µM* | ? | ? | -25 | -19 | 13µM*
COc1ccc(C(C)NC(=O)c2cccc([N+](=O)[O-])c2)cc1OC (stereo not given) | 8%[59 µM] | 6% | -14% | 5 | 2 | 8%
COc1ccc(CCNC(=O)CSCc2ccc(C)cc2)cc1OC | · | 44% | -9% | -5 | 3 | ·
O=C(COC(=O)/C=C/c1ccco1)NCc1ccco1 | 32µM* | -10% | 79µM* | -17 | · | 45µM*
CCCCCCCCC1=NCCc2c1[nH]c1ccccc21 | 45µM* | 22% | 22µM* | 9 | 0 | ?
Cc1ccc(NC(=O)CSc2nnc3ccc4ccccc4n23)cc1 | -6%[59 µM] | 73% | ? | · | · | 32%
Cc1ccc(S(=O)(=O)NCCc2nnc3ccc(SCc4ccccc4C)nn23)cc1 | -28%[59 µM] | 49% | -33% | · | · | -8%
O=C(NCCN1C(=O)S/C(=C\c2ccccc2)C1=O)c1cc(S(=O)(=O)N2CCOCC2)c(Cl)cc1Cl | ? | 18% | 3% | 1 | -3 | 12%
O=C(/C=C/c1ccco1)NC1CCCC1 | ? | 10% | -4% | -1 | -11 | ?
NC(Cc1c[nH]c2ccccc12)C(=O)Nc1ccccc1 (stereo not given) | · | 14% | -18% | -9 | -1 | ·
O=C1CSC(=S)N1/N=C/c1ccc(Cl)c([N+](=O)[O-])c1 | · | · | · | · | · | 35µM*
COc1ccccc1NC(=O)C1=C(C)Nc2nnnn2C1c1ccc(C(F)(F)F)cc1 (stereo not given) | -18%[59 µM] | 23% | -9% | · | · | -9%
O=C(NCc1cccnc1)c1cc2nc(-c3cccs3)cc(C(F)(F)Cl)n2n1 | 50µM* | 45% | -6% | -10 | -7 | -36%
COc1cc(NC(=O)CN2C(=O)C(c3ccc(Cl)cc3)=NC23CCCCC3)cc(OC)c1 | -30%[59 µM] | 29% | -25% | · | · | -7%
COc1ccc(S(=O)(=O)N2CCN(CC(=O)Nc3c(C)n[nH]c3C)CC2)cc1OC | · | ? | 0.89µM* | 13 | -4 | ·
O=C(NCCN1CCOCC1)c1c(O)nc2sccn2c1=O | ? | 4% | 32µM* | 4 | -3 | -28%
SMILES | G9a block | HP1b binding inh | JMJD2A Tudor inh | Six1-Eya2 inh | CtBP-E1A inh | BAZ2B block
CCC(c1nnnn1CCOC)N1CCN(C(=O)c2ccco2)CC1 (stereo not given) | · | 19% | ? | 22 | 1 | 50µM*
Cc1cc(=O)n(CC(=O)O)c2ccccc12 | 2% | 45% | -6% | 1 | 9 | -6%
O=C(CCS(=O)(=O)c1cc(Br)cc2c1N(C(=O)C1CC1)CC2)N1CCN(c2cccc(C(F)(F)F)c2)CC1 | -28%[59 µM] | 2% | -15% | · | · | -31%
COc1cccc(/C=N/Nc2cc(Cl)nc(C)n2)c1O | -10% | 49% | -18% | -9 | · | 1%
NC(=O)CC(c1ccccc1)c1ccco1 (stereo not given) | -1%[59 µM] | 28% | -17%[57.1 µM] | 3 | -5 | 0%
CSc1ccc(/C=C/C(=O)N2CCCN(C)CC2)cc1 | 22µM* | -11% | -36% | 0 | 0 | -31%
CCOC(=O)c1cccc(NC(=O)CCC(=O)N2CC(C)Oc3ccc(C)cc32)c1 (stereo not given) | -2%[59 µM] | 9% | -27% | · | · | -10%
COc1ccc(/C=C2\CN(Cc3ccccc3)C/C(=C\c3ccc(OC)cc3)C2=O)cc1 | 18µM* | ? | ? | 2 | 2 | ?
Cc1ccc(-c2c(C)n3c4c(=O)n(C)c(=O)n(C)c4nc3n2CCCO)cc1 | ? | 7% | -33% | · | · | ?
CCc1ccc2[nH]c(=O)c(-c3ccccc3)c(O)c2c1 | 0% | 11% | -14% | 1 | 2 | -8%
CSCC[C@H](NS(=O)(=O)c1ccc(C(C)=O)cc1)c1nnc2ccccn12 | 45µM* | 46% | 0% | -11 | · | 56µM*
Cc1cc(-c2ccccc2)nc(SCC(=O)c2cccc([N+](=O)[O-])c2)n1 | -9% | 0% | -36% | -24 | -19 | ?
O=C(NCc1nc(-c2ccc(C(F)(F)F)cc2)no1)Nc1cc(Cl)cc(Cl)c1 | 12% | 37% | -19% | 14 | 5 | 10%
Cc1cc(C)cc(NC(=O)Nc2cc(S(=O)(=O)N(C)C)ccc2C)c1 | -10% | -4% | -23% | -4 | -7 | -9%
COCc1cc(=O)[nH]c(N2CCN(Cc3ccc4c(c3)OCO4)CC2)n1 | 14% | 15% | -13% | 3 | · | -4%
CCCCn1c(N)c(N(CC(C)C)C(=O)CCC2CCCCC2)c(=O)[nH]c1=O | 23% | -1% | -17% | 1 | 5 | 13%
COC(=O)c1ccccc1S(=O)(=O)N1CCC(C(=O)OCC(=O)NC2CCCCC2C)CC1 (stereo not given) | 20µM* | 28% | -8% | -1 | -2 | 9%
C[C@H](O)CNC(=O)c1[nH]cnc1C(=O)Nc1cccc(Cl)c1 | · | · | · | 3 | 4 | ·
COc1cc2c(cc1OC)C1=C(C#N)COCN1CC2 | 14µM* | -6% | -2%[11.4 µM] | -12 | -6 | ?
C(=N\N(c1ccccc1)c1ccccc1)/c1ccc2c(c1)OCO2 | 31% | 22% | -4% | 3 | 0 | -1%
OCCC1CCCCN1CC(O)COCc1ccc(Cl)cc1 (stereo not given) | ? | ? | 22µM* | 6 | -7 | ?
Cc1ccc(C(=O)O)cc1NC(=S)NC(=O)c1ccc([N+](=O)[O-])cc1Cl | ? | -5% | ? | -2 | 1 | -24%
